Measured potencies and affinities stand elsewhere.
Experiments:
Klebsiella pneumoniae = details: Concentration 32 ug.mL-1; ASSAY_TEST Inhibition of Bacterial Growth; detection method Absorption (OD600); MEDIA CAMHB; plate type 384well; NBS; CORNING #3640; time 18 hr
Candida albicans = details: 32 ug/mL
Cryptococcus neoformans = details: Concentration 32 ug.mL-1; ASSAY_TEST Inhibition of Fungal Growth; detection method Resazurin; Absorption (OD600-OD570); plate type 384well; NBS; CORNING #3640

Row | Structure (SMILES) | Inhibition (Klebsiella pneumoniae) | Inhibition (Candida albicans) | Inhibition (Cryptococcus neoformans)
1 | CC(=O)c1cc(C(C)=O)cc(C(C)=O)c1 | 7.55% | 2.92% | -57.45%
2 | COC(=O)c1ccc(S)cc1 | -1.57% | 2.97% | -49.69%
3 | c1ccc2nc3c4cccnc4c4ncccc4c3nc2c1 | 2.4% | 9.1% | -49.42%
4 | CC(=NN)c1cc(/C(C)=N/N)cc(/C(C)=N/N)c1 | 4.02% | 5.62% | -41.95%
